Common to all, as to assay: MAPPIT interaction score (arbitrary units); higher = stronger binary interaction signal, active = hit call of the paper
The target of one assay is RpS29. Particulars: pair source set: RRS;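 active = MAPPIT score above the 99th percentile of random reference set scores in the same batch; inactive = at or below it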.
In a further assay the target is Rpt2. Particulars: MAPPIT configuration: N-N; pair source set: screen_1.
A further assay has as its target Rpn6. Particulars: pair source set: Lit-BM-16.
The target of another assay is RpS20. Particulars: MAPPIT configuration: N-N; pair source set: Curagen_low_conf.
A further assay has as its target hpo. Conditions: pair source set: Lit-BM-16.
The next assay deals with yki. Conditions: pair source set: Lit-BM-16.
The target in the next assay is RpL37A. Particulars: MAPPIT configuration: N-N; pair source set: Curagen_high_conf.
In a further assay the target is RpLP2. Particulars: MAPPIT configuration: N-N; pair source set: Finley_Y2H.
The next assay addresses RpS21. Conditions: MAPPIT configuration: N-N; pair source set: DPIM.
Another assay has as its target RpS5a. Particulars: MAPPIT configuration: N-N; pair source set: Curagen_high_conf.
A further assay deals with RpS3. Conditions: MAPPIT configuration: N-N; pair source set: Curagen_low_conf.
In a further assay the target is msl-3. Particulars: MAPPIT configuration: N-N; pair source set: DPIM.
A further assay concerns the target RpL35A. Conditions: MAPPIT configuration: N-N; pair source set: Finley_Y2H.
Another assay deals with Rtnl1. Conditions: MAPPIT configuration: N-N; pair source set: screen_2.
For a further assay, the target named is RpS10b. Conditions: MAPPIT configuration: N-N; pair source set: DPIM.

MAPPIT interaction score data for twelve molecules are collected here from the supplement of paper PMC10105736.
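Further: HEK293T cells with Epo stimulation, STAT-responsive firefly luciferase reporter, fold induction versus unstimulated cells divided by the larger fold induction of two negative controls lacking either bait or prey.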

B1: Cog8 (protein)
chain: MDFPDKMDLENERVLKLIFPDGVPDNLRGNPELDNYLAKLGTCKVEQLKKEQTRLAEEARTILEQTQDLAISNYRTFITTAENSRSIFSEFLRSEQQLDTLVSKLPDLSVQCERFLQDSAELNEQRRLNSITLQKNAQLLEVLELPQLMERCIREGRYEEALELAAYATRLGQHQGHIPVVTSIVRSVEALWHNMLVQLVAQLRTDLQLPKCLQIVGYLRRMQAFGDNELRLKFLQARDAWLTSCLEAIPTADAQQHLSKTIEITRINLFNIITQYRAIFPEDEGTLKTQSSLRPLQGVSCNGDRLFQAWLHNKISDFLQTLERDLQLGVGSVETVLGQCMYFGLSFSRVGADFRALMAPIFVGVIRRRFESSVEQVDEQFERELERFTLINKVALHSHARKQVDPEQESYAPPEALLDFYPLAALCNGYLSALNELRLCAPLALATDVTRCLQHSLQQAAQRVLAFYRQEQQAFAGSEREAFVRLCSCLAYDLVPYIQRCIHGVFPPQSLTVHLGISLLQLEQQQLTYLQQTRILEPLKHLLPTKALVQPQDKVMEAKPSAGVPVTAEG
B1: the MAPPIT interaction score with RpS29 (MAPPIT configuration: N-C) was 0.627 (inactive); with RpS29 (MAPPIT configuration: N-N), -0.265 (inactive).

B2: CG12096 (protein)
chain: MEMEDNWWVTKLKALESKPQRLDALTAMNSAIAKEAALPRQIIERLLTTDQLYDCANPAADSHVPKDQAVDVTLELLCHCLDQLAMDTADEQLSSLLRRGLTHSNPALRAQVLASLFKKLLRQLTVGQVLTLPNNELIFLILDELKQPDTQSTSLAINILSIVLPQRISNADVQAKLVQLLKQNEIVRCRAYELAVVLAKKSATLLSDVTFILDAALSELDNDDVLLQASVMELLVPLAEQNHGLSYMERRRVLDIISYRVQRVEEHPLDALLVPSIMKFFGKISVYQPLKIIGGYPHMLACLFMQLQSEDESILPTAMDTLANLATTPQGKILLNMHFSGAMEKSFKKYGSHTKKLSAHIKKRLLNSLDVIYDFKTPPATEIINIGKNWYECFAGGAHANIIMDLINTPFPDLQMAALSFLKTICKYNWGIVALKNTGGAVEFLLSRQKDLHRDIKYMKWQIMEILSASAEFSPTETIRFTAYVNEGPYHVQADLDVATEPQGNA
As to B2, the MAPPIT interaction score with Rpt2 is 5.01 (active).

B3: alien (protein)
chain: MSDNDDDFMCDDDEDYGLEYSEDSNSEPDVDLENQYYNSKALKEEEPKAALASFQKVLDLENGEKGEWGFKALKQMIKINFRLCNYDEMMVRYKQLLTYIKSAVTRNHSEKSINSILDYISTSKNMALLQNFYETTLDALRDAKNDRLWFKTNTKLGKLYFDRSDFTKLQKILKQLHQSCQTDDGEDDLKKGTQLLEIYALEIQMYTVQKNNKKLKALYEQSLHIKSAIPHPLIMGVIRECGGKMHLREGEFEKAHTDFFEAFKNYDESGSPRRTTCLKYLVLANMLMKSGINPFDSQEAKPYKNDPEILAMTNLVNSYQNNDINEFETILRQHRSNIMADQFIREHIEDLLRNIRTQVLIKLIRPYKNIAIPFIANALNIEPAEVESLLVSCILDDTIKGRIDQVNQVLQLDKINSSASRYNALEKWSNQIQSLQFAVVQKMA
As to B3, the MAPPIT interaction score is 4.99 (active) with Rpn6 (MAPPIT configuration: N-C) and 0.207 (inactive) with Rpn6 (MAPPIT configuration: N-N).

B4: hpo (protein)
chain: MSEPEVTSVVDMKSPNISSSCSFFKLKKLSEESLLQPPEKVFDIMYKLGEGSYGSVYKAVHKESSSIVAIKLVPVESDLHEIIKEISIMQQCDSPYVVRYYGSYFKQYDLWICMEYCGAGSVSDIMRLRKKTLTEDEIATILSDTLQGLVYLHLRRKIHRDIKAANILLNTEGYAKLADFGVAGQLTDTMAKRNTVIGTPFWMAPEVIEEIGYDCVADIWSLGITALEMAEGKPPYGEIHPMRAIFMIPQKPPPSFREPDRWSTEFIDFVSKCLVKEPDDRATATELLEHEFIRNAKHRSILKPMLEETCAIREQQRANRSFGGVLAASQAKSLATQENGMQQHITDNAFMEDPGTLVPEKFGEYQQSSASDATMIAHAEQGVDEGTLGPGGLRNLSKAAAPAAASSAASPLDMPAVDSGTMVELESNLGTMVINSDSDDSTTAKNNDDQKPRNRYRPQFLEHFDRKNAGDGRGDEKPIATEYSPAAAEQQQQQQQQQQQQQQDEQHLASGANDLNNWEHNMEMQFQQISAINQYGLQQHQQQQQVLMAYPLMNEQLIALNNQPNLLLSNAAPMGQQGIPAAAPAQPPPAYQNQHMHTQSHAYVEGEFEFLKFLTFDDLNQRLCNIDHEMELEIEQLNKKYNAKRQPIVDAMNAKRKRQQNINNNLIKI
As for B4, the MAPPIT interaction score with RpS20 was 2.67 (active); with hpo (MAPPIT configuration: N-C), 1.43 (inactive); with hpo (MAPPIT configuration: N-N), -0.987 (inactive); with yki (MAPPIT configuration: N-C) it was -0.198 (inactive); with yki (MAPPIT configuration: N-N), -0.76 (inactive).

B5: Cyp12a4 (protein)
chain: MLKVRSALSLIQSQKATLSLATQKRWQTNVATAEAREDSEWLQAKPFEQIPRLNMWALSMKMSMPGGKYKNMELMEMFEAMRQDYGDIFFMPGIMGNPPFLSTHNPQDFEVVFRNEGVWPNRPGNYTLLYHREEYRKDFYQGVMGVIPTQGKPWGDFRTVVNPVLMQPKNVRLYYKKMSQVNQEFVQRILELRDPDTLEAPDDFIDTINRWTLESVSVVALDKQLGLLKNSNKESEALKLFHYLDEFFIVSIDLEMKPSPWRYIKTPKLKRLMRALDGIQEVTLAYVDEAIERLDKEAKEGVVRPENEQSVLEKLLKVDRKVATVMAMDMLMAGVDTTSSTFTALLLCLAKNPEKQARLREEVMKVLPNKNSEFTEASMKNVPYLRACIKESQRLHPLIVGNARVLARDAVLSGYRVPAGTYVNIVPLNALTRDEYFPQASEFLPERWLRSPKDSESKCPANELKSTNPFVFLPFGFGPRMCVGKRIVEMELELGTARLIRNFNVEFNYPTENAFRSALINLPNIPLKFKFIDLPN
With B5, in the assay with RpL37A, the MAPPIT interaction score was -0.0129 (inactive).

B6: CG1307 (protein)
chain: MGDKLLDPTQIINGLAVMLSFFVGYRYALKRGDAKDSVTEGAATPFSQESSVSSGSEASVSDKGYGGLNDNFKMVLVVRNDLKMGKGKIAAQCGHGAVGAYQRAVVRTPRLLRSWENCGCAKIAVRVESEAELMAIKKEAERQQLNTCLIRDAGRTQIEANSKTVLAVGPAAAADIDRVTGHLKLL
On to B6, for which the MAPPIT interaction score with RpLP2 is 0.942 (inactive).

B7: l(2)gl (protein)
chain: MLKFIRGKGQQPSADRHRLQKDLFAYRKTAQHGFPHKPSALAYDPVLKLMAIGTQTGALKVFGQPGVELYGQHTLLNNSASELNVQLLEWVYGTGRILSLTAANQLILWEPVGATLLPIKTLPFDGKLKKVSSLCCSLSKDLLWIGTEGGNIYQLDLHTFTIKEPVIYHDVVLEQVPPAYKLNPGAIESIRQLPNSPSKLLVAYNRGLCVLWDFESASVQRAYIAPGHGQSVGLTVNFEGSEFTWYHADGSYATWSIDNPEPPSNVNYVPYGPDPCKSINRLYKGKRRSNDVIVFSGGMPRSAYGDHNCVSVHASDGHKVCLDFTSKVIDFFVTFENNRDVAEVLVVLLEEELCAYDLTDPNICAIKAPYLHSVHASAVTCNYLASEVVQSVYESILRAGDEQDIDYSNISWPITGGTLPDNLEESVEEDATKLYEILLTGHEDGSVKFWDCTGVLLKPIYNFKTSSIFGSESDFRDDAAADMSAEQVDEGEPPFRKSGLFDPYSDDPRLAVKKIAFCPKTGQLIVGGTAGQIVIADFIDLPEKVSLKYISMNLVSDRDGFVWKGHDQLNVRSNLLDGEAIPTTERGVNISGVLQVLPPASITCMALEASWGLVSGGTAHGLVLFDFKNFVPVFHRCTLNPNDLTGAGEQLSRRKSFKKSLRESFRKLRKGRSTRTNQSNQVPTTLEARPVERQIEARCADDGLGSMVRCLLFAKTYVTNVNITSPTLWSATNASTVSVFLLHLPPAQTAATAVPSASGNAPPHMPRRISAQLAKEIQLKHRAPVVGISIFDQAGSPVDQLNAGENGSPPHRVLIASEEQFKVFSLPQLKPINKYKLTANEGARIRRIHFGSFSCRISPETLQSMHGCSPTKSTRSHGDGEADPNISGSLAVSRGDVYNETALICLTNMGDIMVLSVPELKRQLNAAAVRREDINGVSSLCFTNSGEALYMMSSSELQRIALATSRVVQPTGVVPVEPLENEESVLEENDAENNKETYACDEVVNTYEIKNPSGISICTRPAEENVGRNSVQQVNGVNISNSPNQANETISSSIGDITVDSVRDHLNMTTTTLCSINTEETIGRLSVLSTQTNKASTTVNMSEIPNINISNLEDLESKRNTTETSTSSVVIKSIITNISHEKTNGDNKIGTPKTAPEESQF
For B7, the MAPPIT interaction score with RpS21 was 0.14 (inactive).

B8: Vm32E (protein)
chain: MQIVALTLVAFVAIAGASCPYAAPAPAYSAPAASSGYPAPPCPTNYLFSCQPNLAPAPCAQEAPAYGSAGAYTEQVPHYVGSPNREQLQQFHQRIGMAALMEELRGLGQGIQGQQY
In the case of B8, the MAPPIT interaction score with RpS5a was 0.177 (inactive).

B9: mts (protein)
chain: MEDKATTKDLDQWIEQLNECNQLTETQVRTLCDKAKEILSKESNVQEVKCPVTVCGDVHGQFHDLMELFRIGGKSPDTNYLFMGDYVDRGYYSVETVTLLVALKVRYRERITILRGNHESRQITQVYGFYDECLRKYGNANVWKYFTDLFDYLPLTALVDGQIFCLHGGLSPSIDSLDHIRALDRLQEVPHEGPMCDLLWSDPDDRGGWGISPRGAGYTFGQDISETFNNTNGLTLVSRAHQLVMEGYNWCHDRNVVTIFSAPNYCYRCGNQAALMELDDSLKFSFLQFDPAPRRGEPHVTRRTPDYFL
Consider B9, for which the MAPPIT interaction score with RpS3 is 0.284 (inactive); in the assay with msl-3 it was 1.55 (inactive).

B10: Archease (protein)
chain: MEVEFSRENFLLPEMKYEYLDHTADVQIHGWGSSLKEAFEQCGVAMFGYMTELDYVSVEQCFEIEAHGDDLESLLFHFLDELLFLFSAEPYLVCKKLEITKFDVENFEISCHCYGEPFELGKHPQGTEVKAITYSAMQIIQDVEASNYEVFVIIDI
As for B10, the MAPPIT interaction score with RpL35A was -0.294 (inactive).

B11: rush (protein)
chain: MVDRLVNSEANTRRIASVENCFGSSGVPLAMQGRVLVGEGVLTKMCRKRPKSRQFFLFNDILVYGNIVIGKKKYNKQHIMPLEEVSLESIADNQTYRNGWYIRTTTKSFVVFAATSTEKQEWMAHINKCVEDLLRKSGKKPVENHAAVWVPDTDASVCMHCKKTQFTFIQRRHHCRNCGAVVCAGCSAKKFLLPQQSTKALRVCDACYERLKHVPSSLGSGEDSAAATGAASGNKLNTTAGDSSNDEDSDEETASPGGESHDEPRFYGDNSVLSAVEDSSTITSPSSATTGSLEAPQVTPSVQSSPAAVATTGSHC
With B11, the MAPPIT interaction score with Rtnl1 is -0.205 (inactive).

B12: Csp (protein)
chain: MSAPGMDKRKLSTSGDSLYEILGLPKTATGDDIKKTYRKLALKYHPDKNPDNVDAADKFKEVNRAHSILSNQTKRNIYDNYGSLGLYIAEQFGEENVNAYFVVTSPAVKAVVICCAVITGCCCCCCCCCCCNFCCGKFKPPVNESHDQYSHLNRPDGNREGNDMPTHLGQPPRLEDVDLDDVNLGAGGAPVTSQPREQAGGQPVFAMPPPSGAVGVNPFTGAPVAANENTSLNTTEQTTYTPDMVNQKY
As for B12, in the assay with RpS10b, the MAPPIT interaction score is 1.05 (inactive).
